Bioassay records as filed in PubChem.
Shown are actives, neighbours in structure and some others; about 9.3% of the full set was active somewhere.
VACV Venus inh – vaccinia inhibition (Venus reporter) | Potency, µM (series often up to 36.5 µM), usual class: inhibitors | Vaccinia virus Venus reporter expression, fluorescence | AID 720580 | actives 0.46% (n = 330,000); calls by dose curve; tested in A549 cells; further: nearly all actives have a fitted effect of over 30% in size
HCV inh – inhibitors of hepatitis C virus infection; Huh7.5.1 HCVcc-Cre infection, luciferase reporter, 44 h; Potency, µM (top dose mostly 41.8 µM), usual class: inhibitors; actives 3.4% (n = 340,000)
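A cell-based infection assay in which seeded cells (1,000 per well) receive test compound after 4 h, are inoculated with HCVcc-Cre at approximately 0.5 moi, and are incubated 44 h before luminescence detection.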
HCMV inh – human cytomegalovirus inhibition. HFF cells, HCMV-luciferase reporter, 72 h; active compounds read low. activity change, negative = inhibition, % at 57.5 µM. actives 4.5% (n = 410,000). AID 1259415; in the data active means activity change below about -60%; inconclusive means no clear call, values can overlap the other calls; inactive means above about -39%
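Compounds were evaluated in HFFs infected with an HCMV luciferase reporter virus (MOI 1 PFU/cell). Luciferase in lysates collected 72 h post infection served as the replication measure.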
FMDV antiviral – antivirals against foot and mouth disease virus | FMDV antiviral cell-based qHTS | Potency, µM (series often up to 57.9 µM), actives largely listed as inhibitors | actives 1.2% (n = 410,000) | AID 1159524; calls by dose curve; tested in HEK293T cells; further: read-out not given here; nearly all actives have a fitted effect of over 45% in size
Sm TGR inh – inhibitors of Schistosoma mansoni thioredoxin glutathione reductase | Q962Y6 | purified TGR, DTNB reduction, TNB absorbance 405 nm | Potency, µM (top dose mostly 114 µM), hits mostly inhibitors | actives 3% (n = 360,000); further: nearly all actives have a fitted effect of over 60% in size
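TGR 20 nM + NADPH 100 uM (dispensed conc.), cpd preinc 15 min RT; start with NADPH (500 uM addition) then DTNB (15 mM addition). Kinetic TNB absorbance, 405 nm filter. Four-parameter Hill fit across titration.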
Vaccinia mCherry – vaccinia inhibition (mCherry reporter). Vaccinia virus mCherry reporter infection, fluorescence. Potency, µM (doses to about 36.5 µM), most hits filed as inhibitors. actives 0.63% (n = 310,000). AID 720579; calls by dose curve; tested in A549 cells; further: nearly all actives have a fitted effect of over 35% in size
Each line names hits and unclear results; the compound was inactive in the other large screens; ! = not confirmed by another sample. Unless noted, the call rests on the fitted dose curve; in most records, active means well fitted curve in the direction sought with a large enough effect; inconclusive means small, poorly fitted or top-dose-only effect, or another doubt; inactive means no such curve, though single readings can be large; an effect the other way counts as inactive or inconclusive.

N#C/C(C(=O)N1CCCCC1)=C1\Nc2ccccc2S1	VACV Venus inh inconclusive (no result: Vaccinia mCherry)
O=[N+]([O-])c1cc(/C=N/NC(=S)Nc2ccccc2Cl)ccc1Cl	VACV Venus inh inconclusive, HCV inh inconclusive, Vaccinia mCherry inconclusive
COc1ccc2cc3c(N)nn(C(=O)c4ccc(OC)c(OC)c4)c3nc2c1	none (no result: HCV inh)
CCOC(=O)N1CCN(C(=O)CSCC(=O)Nc2nc(-c3ccc(Cl)s3)cs2)CC1	HCV inh 11µM, FMDV antiviral inconclusive (no result: VACV Venus inh, Vaccinia mCherry)
CC(OC(=O)C1CCN(S(=O)(=O)c2ccc(C(C)(C)C)cc2)CC1)C(=O)N(C)C1CCCCC1 (stereo unspecified)	HCV inh inconclusive, HCMV inh inconclusive, FMDV antiviral 39.8µM (no result: VACV Venus inh, Sm TGR inh, Vaccinia mCherry)
O=C(c1ccc(F)cc1F)N1CCC(c2noc(-c3ccc(S(=O)(=O)N4CCCC4)cc3)n2)CC1	none (no result: HCV inh)
Cc1cc(Br)ccc1NC(=O)CSc1c2c(nc3ccccc13)CCC2	HCMV inh -95, FMDV antiviral inconclusive (no result: HCV inh)
O=C(NCCc1ccc(Cl)cc1)c1ccc2c(c1)N(Cc1cccc(Cl)c1)C(=O)c1ccccc1S2(=O)=O	none (no result: HCV inh)
COc1cc2c(cc1OC)CN(CC(=O)Nc1ccc(S(=O)(=O)N3CCCC3)cc1)CC2	none (no result: VACV Venus inh, Vaccinia mCherry)
COc1cc(C2C(C(=O)OCC(C)C)=C(C)N=C3SCCC(=O)N32)ccc1OCc1ccccc1 (stereo unspecified)	none (no result: HCV inh)
CN(C)CC/C=C1/c2cc(F)ccc2CSc2ccc(F)cc21	HCV inh inconclusive
COc1ccc(NC(=O)c2nc(S(=O)(=O)Cc3cccc(C)c3)ncc2Cl)c(OC)c1	HCV inh inconclusive, HCMV inh -79, FMDV antiviral 3.2µM (no result: VACV Venus inh, Vaccinia mCherry)
Cc1c(C#N)c(O)n(CCO)c(=O)c1N=Nc1ccc2c(c1)COC2=O	none
COc1ccc2cc3c(N)nn(C(=O)Cc4ccc(Cl)cc4)c3nc2c1	HCMV inh -67, Vaccinia mCherry inconclusive
CCOc1ccccc1NC(=O)c1ccoc1C	HCV inh 6.31µM
CC(=O)c1ccc(-c2cccc(-c3nc4ccccn4c3NC3CCCCC3)c2)cc1	VACV Venus inh inconclusive, HCV inh 10µM, FMDV antiviral inconclusive
Cc1cc2ncn(/N=C/c3ccc([N+](=O)[O-])o3)c2cc1C	VACV Venus inh 16µM, HCV inh 11µM, HCMV inh -62, Vaccinia mCherry 28µM (no result: FMDV antiviral)
Cc1cccc(NCC(=O)N/N=C/c2cccc(Br)c2)c1	HCMV inh inconclusive (no result: VACV Venus inh, Vaccinia mCherry)
Cc1ccc(/C=C(\C#N)C(=O)Nc2ccc(Br)cc2)o1	none (no result: HCV inh)
Cc1cc(NC(=O)c2sccc2C)n(-c2nc3ccccc3[nH]2)n1	VACV Venus inh inconclusive, HCV inh 11.2µM, HCMV inh -70.1, FMDV antiviral inconclusive, Vaccinia mCherry inconclusive (no result: Sm TGR inh)
CCOC(=O)c1ccc(NC(=O)N2CC(C)OC(C)C2)cc1 (stereo unspecified)	none (no result: VACV Venus inh, Vaccinia mCherry)
COc1ccc2c(c1)C1(C(=O)O)CC=CCC1(C(=O)O)C2 (stereo unspecified)	none (no result: Sm TGR inh)
CC1(C)CC(=O)C(C=NCCN2CCN(C(=O)c3ccc(Br)cc3)CC2)=C(O)C1	Sm TGR inh 28µM (no result: VACV Venus inh, Vaccinia mCherry)
O=C(Nc1nnc(C2CC2)s1)C1Cc2ccccc2CN1C(=O)c1ccco1 (stereo unspecified)	Sm TGR inh 12.6µM (no result: VACV Venus inh, Vaccinia mCherry)
CCOc1ccc(-n2c(SCC(=O)Nc3ccc(OC)cc3OC)nc3c(c2=O)SCC3)cc1	HCV inh inconclusive
COc1ccc(Br)cc1C1NC(=O)c2c(sc3c2CCN(C)C3)N1 (stereo unspecified)	none
CN(C/C=C/C#CC(C)(C)C)Cc1cccc2ccccc12	HCMV inh -80, FMDV antiviral inconclusive (no result: Sm TGR inh)
COC(=O)c1c(C)cc(OC(=O)c2c(C)cc(O)c(C=O)c2O)c(C)c1O	none (no result: HCV inh, HCMV inh, Sm TGR inh)
CCOc1ccccc1NC(=O)c1ccc(C(=O)Nc2ccccc2OCC)cc1	none (no result: HCV inh)
COc1cccc(-c2nc(C(=O)NCC3CCCO3)cc3c2[nH]c2ccccc23)c1 (stereo unspecified)	HCV inh 11µM, FMDV antiviral inconclusive, Vaccinia mCherry inconclusive
CN(c1ccc(C(=O)NC2CCCC2)cc1)S(=O)(=O)c1ccccc1	none
CCN(CC)C(=O)Oc1ccnc2cc(Cl)ccc12	none (no result: Sm TGR inh)
COc1cccc(C(=O)/C=C/c2ccc(OCC#N)c(OC)c2)c1	VACV Venus inh inconclusive, HCV inh inconclusive, HCMV inh -100, FMDV antiviral inconclusive, Vaccinia mCherry inconclusive
Brc1ccc(/C=N/n2cnnc2)s1	none
COc1ccc(OC)c(/C=N/NC(=O)CCc2ccc(O)c(O)c2)c1	Sm TGR inh 20µM
CCCCNc1c(-c2ccc(SC(C)CC)cc2)nc2ccccn12 (stereo unspecified)	VACV Venus inh inconclusive, HCV inh 22µM, FMDV antiviral inconclusive
COc1cccc(OC)c1C(=O)Nc1cc(C)nn1-c1nc2ccccc2[nH]1	HCV inh 11.2µM
C1CCN(CCCNC2C3CC4CC(C3)CC2C4)C1 (stereo unspecified)	HCV inh 2.51µM, HCMV inh -84.0
O=C(Nc1cccnc1)c1ccc2ccccc2c1O	none
O=C(c1noc2c1CCCC2)N1CCc2c([nH]c3ccccc23)C1c1ccccn1 (stereo unspecified)	HCMV inh -62
COc1cc(C2=NOC(C(=O)N3CCCc4ccccc43)C2)cc(OC)c1OC (stereo unspecified)	HCV inh 2µM (no result: VACV Venus inh, Vaccinia mCherry)
CCOC(=O)CSc1nc2ccccc2c(=O)n1Cc1ccco1	HCV inh 13µM (no result: FMDV antiviral)
CC(C)(C)C(=O)Nc1ccccc1C(=O)N1CCCC1	none
COc1ccc(-c2nc(CS(=O)CC(=O)NCCc3ccc(Cl)cc3)c(C)o2)cc1OC (stereo unspecified)	Sm TGR inh inconclusive (no result: HCV inh)
O=C(c1ccccc1Br)N(Cc1ccccc1)c1ccccc1	HCMV inh -62
N#CCc1ccc(NC(=O)/C=C/c2ccc([N+](=O)[O-])o2)cc1	VACV Venus inh inconclusive, HCV inh inconclusive, FMDV antiviral inconclusive, Sm TGR inh 4.5µM, Vaccinia mCherry 7.1µM (no result: HCMV inh)
CC1(Cc2ccccc2OC(F)(F)F)C(=O)Nc2cc(-c3ccccc3Cl)ccc21 (stereo unspecified)	none (no result: HCV inh, Sm TGR inh)
Cc1nc(COC(=O)c2cc(O)c3ccccc3c2O)cs1	Sm TGR inh 18µM, Vaccinia mCherry inconclusive
CCOC(=O)C1=NN(C(=O)COc2ccccc2)C(O)(c2ccc(Cl)cc2)C1 (stereo unspecified)	none
CC(C)=C1C2CCC1C1C(=O)N(c3ccc(C)c(C)c3)C(=O)C21 (stereo unspecified)	none
C=CCn1c(C)nnc1SCC(=O)c1c(N)n(C2CC2)c(=O)[nH]c1=O	none
COc1ccc(NC(=O)CSc2nc(-c3ccco3)cc(C(F)(F)F)n2)cc1Cl	HCMV inh -69, FMDV antiviral inconclusive (no result: HCV inh)
Cc1ccnc(S(=O)(=O)Cc2ccc([N+](=O)[O-])cc2)n1	Sm TGR inh inconclusive (no result: VACV Venus inh, Vaccinia mCherry)
CC1(C)CC[C@]2(C(=O)O)CC[C@]3(C)C(=CC[C@@H]4[C@@]5(C)CC[C@H](O[C@@H]6O[C@H](C(=O)O)[C@@H](O)[C@H](O[C@@H]7OC[C@H](O)[C@H](O)[C@H]7O)[C@H]6O)C(C)(C)[C@@H]5CC[C@]43C)[C@@H]2C1	VACV Venus inh 7.9µM, HCV inh 11µM, HCMV inh -100, Vaccinia mCherry inconclusive (no result: Sm TGR inh)
COc1ccc(/C=N/NC(=S)Nc2ccccc2[N+](=O)[O-])cc1O	VACV Venus inh inconclusive, HCV inh inconclusive, HCMV inh -66
